Hits are enriched below; roughly 0.92% of the tested compounds scored in any of these assays.
BLM inh: inhibitors of human Bloom syndrome helicase BLM; P54132; recombinant BLM DNA unwinding, fluorescence dequenching; Potency, µM (highest dose often 56.1 µM), for inactives: at the top dose activity change, negative = inhibition, usual class: inhibitors; 350,000 tested, 0.2% active; AID 2528;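 note: plate controls were vehicle for no effect and no enzyme for full effect; nearly all actives have a fitted effect of over 35% in size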
TDP1 inh: TDP1 (human) enzyme inhibition; Q9NUW8; recombinant TDP1, AlphaScreen DNA substrate cleavage; Potency, µM (top dose mostly 130 µM), without a hit: top-dose activity change, negative = inhibition, usual class: inhibitors; 350,000 tested, 0.28% active; AID 485290; note: nearly all actives have a fitted effect of over 40% in size
Target sequence (Q9NUW8 whole entry, looked up): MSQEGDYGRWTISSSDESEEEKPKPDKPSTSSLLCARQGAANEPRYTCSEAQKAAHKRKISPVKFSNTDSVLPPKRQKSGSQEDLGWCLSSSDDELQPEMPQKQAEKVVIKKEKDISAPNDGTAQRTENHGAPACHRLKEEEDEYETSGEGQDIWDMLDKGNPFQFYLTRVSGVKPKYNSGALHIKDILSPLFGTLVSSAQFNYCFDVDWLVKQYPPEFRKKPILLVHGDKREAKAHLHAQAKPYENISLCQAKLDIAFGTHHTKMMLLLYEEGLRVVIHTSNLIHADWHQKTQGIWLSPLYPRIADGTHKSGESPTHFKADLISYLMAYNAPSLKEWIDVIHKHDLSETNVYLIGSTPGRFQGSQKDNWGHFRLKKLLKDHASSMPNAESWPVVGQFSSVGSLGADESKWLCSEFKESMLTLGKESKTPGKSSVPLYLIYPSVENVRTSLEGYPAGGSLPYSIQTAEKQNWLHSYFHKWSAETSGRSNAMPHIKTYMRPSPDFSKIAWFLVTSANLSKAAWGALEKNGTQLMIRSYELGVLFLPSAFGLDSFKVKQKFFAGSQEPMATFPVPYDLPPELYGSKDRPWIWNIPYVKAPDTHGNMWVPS
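Tdp1 1 nM final; 15 min RT w/ cpd; substrate 15 nM, 5 min; beads 10 ug/ml, 10 min; AlphaScreen read. Neg ctrl: no enzyme.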
RECQ1 inh-1: inhibitors of human RECQ1 DNA helicase | P46063 | RECQ1 DNA unwinding, red fluorescence kinetic read | 240,000 tested, 0.54% active | Potency, µM (titrated, usually from 57.3 µM), for the others: at the highest dose activity, negative = inhibition, most hits filed as inhibitors;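 note: plate controls were vehicle for no effect and no enzyme for full effect; nearly all actives have a fitted effect of over 30% in size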
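50 nM RECQ1T1 preincubated 15 min with compound in Tris pH 8.0 buffer with MgCl2, DTT, Tween-20 and 2.5 ug/ml poly(dI-dC); started with 200 nM TAMRA/BHQ-2 forked duplex and 2 mM ATP. Unwinding read as fluorescence (525/598 nm), two reads 2 h apart.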
APEX1 inh: inhibitors of human APE1 endonuclease; Potency, µM (titrated, usually from 65.8 µM), inactives show top-dose activity change, negative = inhibition, most hits filed as inhibitors; recombinant APE1, TAMRA/BHQ-2 abasic DNA cleavage fluorescence; 350,000 tested, 0.35% active; P27695;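 note: plate controls were vehicle for no effect and reference inhibitor for full effect; nearly all actives have a fitted effect of over 55% in size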
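Readout is kinetic fluorescence (ex 525, em 598 nm) from cleavage of 50 nM TAMRA/BHQ-2 THF abasic duplex by 0.75 nM APE1, compound added 15 min beforehand at RT.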
FEN1 inh: blocks human flap endonuclease 1 | 390,000 tested, 0.35% active | Potency, µM (titrated, usually from 114 µM), inactives show at the top dose activity change, negative = inhibition, usual class: inhibitors | Recombinant FEN1 flap cleavage, fluorescence, 15 min | P39748; note: nearly all actives have a fitted effect of over 65% in size
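Nuclease activity of 10 nM FEN1 was measured after 15 min of room-temperature exposure to titrated compounds, by adding 50 nM flap substrate and reading plates at 0 and 15 min.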
RECQ1 inh conf: confirmation of human RECQ1 helicase inhibitors; 610 tested, 28% active; shares compounds with RECQ1 inh-1; RECQ1 helicase DNA unwinding, fluorescence; Potency, µM (doses to about 229 µM), for the others: at the top dose activity change, negative = inhibition, usual class: inhibitors; AID 2708; note: nearly all actives have a fitted effect of over 45% in size
RECQ1 ADP FP: ADP displacement flagged in RECQ1 inhibitor counter-screen | Potency, µM (top dose mostly 228 µM), without a hit: top-dose activity change, negative = inhibition, usual class: inhibitors | ADP fluorescence polarization displacement counterscreen | shares compounds with RECQ1 inh-1 | AID 2711 | 530 tested, 27% active; note: nearly all actives have a fitted effect of over 45% in size
RECQ1 inh-2: blocks human RECQ1 DNA unwinding | shares compounds with RECQ1 inh-1 | 1,100 tested, 15% active | Potency, µM (doses to about 119 µM), for inactives: top-dose activity, negative = inhibition, actives largely listed as inhibitors | recombinant RECQ1 DNA unwinding, red fluorescence; note: nearly all actives have a fitted effect of over 50% in size
* marks the source's active call; other numbers are inactive results; i = inactive; ? = inconclusive; nt = not tested or not shown; [ ] = another dose, or the depositor's remark. Calls come from the whole dose curve; as a rule, active = well fitted curve in the direction sought with a large enough effect; inconclusive = small, poorly fitted or top-dose-only effect, or another doubt; inactive = no such curve, though single readings can be large; an effect the other way counts as inactive or inconclusive. Unless noted, % is set by controls: 0 for no effect and ±100 for the full control effect; potency is the fitted concentration of half-maximal effect.

SMILES | BLM inh | TDP1 inh | RECQ1 inh-1 | APEX1 inh | FEN1 inh | RECQ1 inh conf | RECQ1 ADP FP | others
Cc1ccc(NC(=O)CSc2nc3ccc(NC(=O)c4ccco4)cc3s2)cc1 | -22% | 3% | nt | nt | -7% | nt | nt
O=S(=O)(c1ccc(Cl)cc1)c1nc(-c2cccc(Br)c2)oc1NCc1ccccc1 | -5% | 6%[12.3 µM] | nt | nt | 15% | nt | nt
N#CC1=C(N)n2c(s/c(=C\c3ccco3)c2=O)=C(C#N)C1c1ccco1 (configuration not stated) | -6% | ? | 8.9µM* | 7.1µM* | 45µM* | nt | nt | RECQ1 inh-2=-31%
CCOc1ccc(-c2csc(NC(=O)c3ccc(S(=O)(=O)N4CCc5ccccc5C4)cc3)n2)cc1 | 1% | -2% | 0% | -6% | 10% | nt | nt
Cc1nnc2ccc(-c3cccc(NC(=O)Cc4cccs4)c3)nn12 | -13% | -2% | ? | 3% | -4% | nt | nt | RECQ1 inh-2=-25%
COc1ccc([C@H]2CC(=O)c3c(O)cc(O)cc3O2)cc1O | -11% | 3% | -8% | -3% | -4% | nt | nt
Cc1ccc(CN(CC(=O)N/N=C/c2ccccc2[N+](=O)[O-])S(=O)(=O)c2ccc(C)cc2)cc1 | -9% | 8% | 5% | 7% | -17% | nt | nt
Cc1ccc(OCC(O)CNS(=O)(=O)c2ccccc2C(=O)O)cc1 (configuration not stated) | -12% | 6% | 8% | 5% | -12% | -1% | 3%
COCCCN(C(=O)c1cc2c(s1)CCC2)c1c(N)n(Cc2ccccc2)c(=O)[nH]c1=O | ? | nt | 14µM* | ? | -5% | 40µM* | ? | RECQ1 inh-2=?
CC[n+]1ccc(/C=C/c2c[nH]c3ccccc23)cc1 | -7% | nt | nt | -15% | ? | nt | nt
Nc1cccc2nc3ccccc3cc12 | 208% | -5% | 14% | ? | -2% | nt | nt
Cc1ccc(NC(=O)c2cccs2)cc1NC(=O)c1cccc(F)c1 | -3% | nt | nt | 19% | -2% | nt | nt
O=C(/C=C/c1ccc(O)c(O)c1)OCCc1ccccc1 | -10% | 13% | -18% | ? | -5% | nt | nt
CCCCCCC[n+]1ccc(/C=C/c2c[nH]c3ccccc23)cc1 | nt | nt | nt | nt | -11% | nt | nt
CCn1c(CSc2ncn[nH]2)nc2cc(C(=O)O)ccc21 | -4% | 6% | -29% | -9% | 1% | nt | nt
C[C@H]1O[C@@H](O[C@H]2CC[C@@]3(C)[C@H](CC[C@@H]4[C@@H]3C[C@@H](O)[C@]3(C)[C@@H](C5=CC(=O)OC5)CC[C@]43O)C2)C[C@H](O)[C@@H]1O[C@H]1C[C@H](O)[C@H](O[C@H]2C[C@H](O)[C@H](O[C@@H]3O[C@H](CO)[C@@H](O)[C@H](O)[C@H]3O)[C@@H](C)O2)[C@@H](C)O1 | nt | nt | nt | -8% | nt | nt | nt
COc1ccc(NC(=O)c2noc3c2CCC3)cc1 | -20% | 14µM* | ? | 20µM* | -11% | nt | nt | RECQ1 inh-2=?
c1ccc(-c2csc(N3CCCCCC3)n2)cc1 | -4% | 3% | -3% | -4% | 11% | nt | nt
Nc1nc(N)c2c(Oc3ccc(F)cc3)cccc2n1 | nt | nt | nt | nt | 7% | nt | nt
O=C(N/N=C/c1cc(Br)c(O)c(Br)c1O)c1ccc2c(c1)OCCO2 | -13% | 4% | nt | -15% | 5% | nt | nt
CC(C)(C)n1ncc2c(=O)n(Cc3ccccc3-c3ccccc3)cnc21 | nt | nt | nt | -1% | 0% | nt | nt
C=CCSC1=N/C(=C\C=C\c2ccco2)C(=O)S1 | ? | 2% | 13µM* | 10µM* | 50µM* | 45µM* | 14µM* | RECQ1 inh-2=?
CCOc1ccc(NC(=O)Cn2cc(C(=O)c3ccc(C)c(C)c3)c(=O)c3cc(F)ccc32)cc1 | -15% | -4% | nt | nt | 7% | nt | nt
C=CCn1c(N)c(C(=O)NCC2CCCO2)sc1=S (configuration not stated) | 2% | 0% | 9% | 14% | -3% | nt | nt
COCCOC(=O)N1CCN(/[N+]([O-])=N/Oc2ccc([N+](=O)[O-])cc2[N+](=O)[O-])CC1 | nt | nt | nt | nt | -1% | nt | nt
SMILES | BLM inh | TDP1 inh | RECQ1 inh-1 | APEX1 inh | FEN1 inh | RECQ1 inh conf | RECQ1 ADP FP | others
N#Cc1c(-c2cccc(O)c2)no[n+]1[O-] | nt | nt | nt | -3% | nt | nt | nt
Nc1ncnc2c1[nH]c(=S)n2C1OC(CO)C(O)C1O (configuration not stated) | nt | 1% | nt | nt | -12% | nt | nt
O=C(O)c1ccccc1-n1cnnn1 | 2% | nt | -3% | 0% | 20% | nt | nt
Cc1ccc(-n2nc(-c3ccc(F)cc3)c3cnc4cc5c(cc4c32)OCO5)cc1C | -2% | 0% | nt | nt | -6% | nt | nt
COc1ccc(Nc2c(-c3ccc(Cl)cc3)nc3cnccn23)cc1OC | -6% | 15% | nt | nt | -26% | nt | nt
O=C(CSc1nc(O)cc(=O)[nH]1)N1c2ccccc2Sc2ccccc21 | -2% | 8% | -5% | 0% | -19% | nt | nt
CC(=O)N1Cc2cc([N+](=O)[O-])ccc2Oc2ccccc21 | 2% | 0% | i | -6% | 8% | nt | nt
CCOC(=O)C1CN(S(=O)(=O)c2cccc(C(F)(F)F)c2)c2cc(CC(=O)OC)ccc2O1 (configuration not stated) | -11% | -2% | 40µM* | 5% | -5% | nt | nt | RECQ1 inh-2=-10%
CNc1ccc(Br)cc(C(=O)/C=C/c2ccc3c(c2)OCO3)c1=O | -23% | -10% | ? | ? | 50µM* | nt | nt | RECQ1 inh-2=?
CN1CCc2sc(NC(=O)Cc3ccccc3)c(C(=O)Nc3ccc(Cl)cc3)c2C1 | nt | -6% | nt | nt | nt | nt | nt
Cc1c(NC(=O)C(C)(C)Oc2ccc(Cl)cc2)cccc1-c1nc2ncccc2o1 | -11% | -3% | nt | nt | -23% | nt | nt
O=[N+]([O-])c1ccccc1/C=N\Nc1nccs1 | 0% | nt | nt | 19% | 2% | nt | nt
Cc1ccc(CSC2=Nc3ccccc3C3=NC(CC(=O)NCc4ccco4)C(=O)N23)cc1 (configuration not stated) | 2% | 2% | ? | -11% | -13% | nt | nt | RECQ1 inh-2=?
COc1cc(F)c(S(=O)(=O)N2CCN(S(=O)(=O)c3ccc4c(c3)OCCO4)CC2)c(F)c1 | nt | 1% | nt | nt | nt | nt | nt

Screening results (PubChem)
